Measured values as given in PubChem BioAssay (NCATS).
Records with an inconclusive call do not appear. Activity calls are given as the source filed them. Calls come from the whole dose curve; as a rule, active = well fitted curve in the direction sought with a large enough effect; inconclusive = small, poorly fitted or top-dose-only effect, or another doubt; inactive = no such curve, though single readings can be large; an effect the other way counts as inactive or inconclusive.

Columns and labels:
[1] = Viability qHTS for spleen associated tyrosine kinase inhibitor (SYKi) naive MV4-11 cells (AID 1963823); note: nearly all actives have a fitted effect of over 40% in size
Procedure, shortened: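 Viability of MV4-11 AML cells lacking prior SYK inhibitor exposure is scored by CellTiter-Glo luminescence following 72 hr compound incubation at 37 C, 5% CO2, seeded at 500 cells per well.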

[2] = Viability qHTS for spleen associated tyrosine kinase inhibitor (SYKi) drug resistant MV4-11 cells (AID 1963824); note: nearly all actives have a fitted effect of over 35% in size
Procedure, shortened: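 SYK inhibitor-resistant MV4-11 AML cells, 500 per well, added to predispensed compounds and incubated 72 hr at 37 C, 5% CO2. Viability measured by CellTiter-Glo luminescence after 10 min at room temperature.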

[3] = Cellular viability qHTS for adrenocortical cancer (ACC) cell line SW-13 (AID 1963989); conditions: SW-13 ACC cells viability, CellTiter-Glo, 48 h; activity (max response): stronger effect = lower value; note: nearly all actives have a fitted effect of over 65% in size;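 for activity (max response): cells grown in serum-free medium with ITS supplement; % is set by controls: 0 for no effect and ±100 for the full control effect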
Procedure, shortened: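 Compound titrations (up to 46 uM final, in DMSO) were applied to SW-13 cells for 48 h at 37C/5% CO2. Reading used CellTiter-Glo after 20 min at room temperature; fitted curves yielded IC50 and efficacy.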

[4] = Cellular viability qHTS for adrenocortical cancer (ACC) cell line NCI-H295R (AID 1963990); note: nearly all actives have a fitted effect of over 60% in size
Procedure, shortened: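 Readout: CellTiter-Glo luminescence, 20 min RT. Exposure: 48 h, 37C/5% CO2. Cells: NCI-H295R, ITS-DMEM serum-free. Range: up to 46 uM. Analysis: 4PL fit, IC50 plus efficacy.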
Potency is the fitted concentration of half-maximal effect.

CC(=O)O[C@H]1CC[C@@]2(C)C(=CC[C@@H]3[C@@H]2CC[C@]2(C)C(C(C)=O)=CC[C@@H]32)C1
inactive: Potency [1] | Potency [2] | activity (max response) [3] 8.77% | Potency [4]

COC(=O)Nc1nc2ccc(C(=O)C3CC3)cc2[nH]1
active: Potency [1] 1060 nM | Potency [2] 750 nM | Potency [3] 731 nM | Potency [4] 461 nM

COc1ccc(-c2cc(C(O)C3CCCCN3)c3ccccc3n2)cc1 (stereo unspecified)
active: Potency [1] 525 nM | Potency [2] 1660 nM | Potency [3] 28200 nM | Potency [4] 11200 nM

NS(=O)(=O)c1cc(-c2nn[nH]n2)c(NCc2cccs2)cc1Cl
inactive: Potency [1] | Potency [2] | activity (max response) [3] 11.4% | Potency [4]

Nc1ccc(F)cc1NC(=O)c1ccc(CNC(=O)/C=C/c2cccnc2)cc1
active: Potency [1] 1660 nM | Potency [2] 833 nM | Potency [3] 11200 nM | Potency [4] 3550 nM

Brc1c(NC2=NCCN2)ccc2nccnc12
inactive: Potency [1] | Potency [2] | activity (max response) [3] -5.06% | Potency [4]

CC1(C(=O)O)CCC2(C)CCC3(C)C(=CC(=O)C4C5(C)CCC(OC6OC(C(=O)O)C(O)C(O)C6OC6OC(C(=O)O)C(O)C(O)C6O)C(C)(C)C5CCC43C)C2C1 (stereo unspecified)
inactive: Potency [1] | Potency [2] | activity (max response) [3] 1.77% | Potency [4]

O=C(/C=C/c1ccc(CN(CCO)CCc2c[nH]c3ccccc23)cc1)NO
active: Potency [1] 74.2 nM | Potency [2] 59 nM | Potency [3] 708 nM | Potency [4] 562 nM

O=C(CO)[C@@H](O)[C@H](O)[C@@H](O)CO
inactive: Potency [1] | Potency [2] | activity (max response) [3] 0.0107% | Potency [4]
